# Measured values reported in PubChem BioAssay (NCATS).
# Inconclusive results are not listed. A number with no mark means an inactive call. Some of the results follow. A call without a number means that no potency is given here. Calls of active or inactive are those of the source. Unless noted, calls come from the whole dose curve; as a rule, active = well fitted curve in the direction sought with a large enough effect; inconclusive = small, poorly fitted or top-dose-only effect, or another doubt; inactive = no such curve, though single readings can be large; an effect the other way counts as inactive or inconclusive.
# Columns and labels:
# [1] = target: Luciferin 4-monooxygenase (Photinus pyralis) (UniProt P08659); test: Biochemical firefly luciferase enzyme assay for NPC (AID 624030);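 note: purified P. pyralis luciferase at 10 nM with luciferin and ATP substrate; series mostly up to about 59 µM; nearly all actives have a fitted effect of over 70% in size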
# Summary of the method: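 Counter-screen for direct inhibition of the luciferase enzyme by approved-drug library compounds, run at 10 nM enzyme in 50 mM Tris acetate (final). Luminescence was read within 5 min of enzyme-buffer addition and normalized to PTC124 versus DMSO (0%).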
# [2] = qHTS screen for small molecules that inhibit ELG1-dependent DNA repair: Hit Confirmation with MMS Viability (AID 624251); note: nearly all actives have a fitted effect of over 60% in size; note: potency is the fitted concentration of half-maximal effect
# Summary of the method: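 This confirmation step measures survival of ELG1-luciferase reporter HEK293T cells co-treated with test compounds and MMS at a final 10 µM, using CellTiter-Glo after a 16-hour incubation.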
# [3] = target: ATPase family AAA domain-containing protein 5 (Homo sapiens) (UniProt Q96QE3); test: qHTS screen for small molecules that inhibit ELG1-dependent DNA repair in human embryonic kidney (HEK293T) cells expressing luciferase-tagged ELG1: Hit Confirmation using MMS Stimulated ELG1 (AID 624249); note: nearly all actives have a fitted effect of over 60% in size; note: potency is the fitted concentration of half-maximal effect
# Summary of the method: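 Luminescence from luciferase-tagged ELG1 measured 16 h after pin-tool compound transfer into HEK293T cells stimulated with 10 µM MMS (final). Compounds lowering luciferase signal counted as inhibitors of ELG1 response.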
# [4] = qHTS for Inhibitors of Ubiquitin-specific Protease USP2a Using CHOP2 as the Reporter: K633 Counterscreen (AID 652168); note: series mostly up to about 57 µM
# Summary of the method: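 Detection-system control: fluorescence of K48-linked DiUb-4IQF substrate (100 nM as added) tracked over time, Ex 525/Em 598, with pinned compounds and no enzyme, in pH 8 Tris buffer containing beta-mercaptoethanol and 0.05% Chaps.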
# [5] = qHTS for Inhibitors of Ubiquitin-specific Protease USP2a Using CHOP2 as the Reporter: Cytotox Assay (AID 652170); note: nearly all actives have a fitted effect of over 70% in size; note: potency is the fitted concentration of half-maximal effect
# Summary of the method: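 Cytotoxicity read as ATP luminescence (CellTiter-Glo) after 72 hr compound treatment at 37 deg C. Cells: HCT116, 600/well in DMEM plus 10% FBS. Normalization between DMSO-treated cells and cell-free wells.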
# [6] = target: Tumor susceptibility gene 101 protein (Homo sapiens) (UniProt Q99816); test: qHTS Assay for Iinhibitors of HIV-1 Budding by Blocking the Interaction of PTAP/TSG101: Hit Validation (AID 651600); note: nearly all actives have a fitted effect of over 70% in size; note: potency is the fitted concentration of half-maximal effect
# Summary of the method: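 FITC-PTAP peptide (50 nM final) binding to Tsg101 binding domain (10 uM final) was measured by polarization after 20 min at r.t. with compounds, in 10 mM HEPES pH 7.5 buffer with 0.15 M NaCl and 0.01% Tween 20.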
# [7] = target: Ubiquitin carboxyl-terminal hydrolase 2 (Homo sapiens) (UniProt O75604); test: qHTS for Inhibitors of Ubiquitin-specific Protease USP2a Using CHOP2 as the Reporter: K484 Substrate (AID 652173);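 note: cleavage of internally quenched K48 di-ubiquitin substrate measured as rising fluorescence over time; nearly all actives have a fitted effect of over 70% in size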; note: potency is the fitted concentration of half-maximal effect
# Summary of the method: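 Kinetic fluorescence (Ex 525/Em 598) tracked cleavage of an internally quenched K48 di-ubiquitin substrate, added as a 100 nM solution. The enzyme was added as a 5 nM USP2 solution before compound pinning, with no-enzyme controls. Buffer: Tris pH 8, beta-mercaptoethanol, CHAPS.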
# [8] = qHTS assay for small molecule activators of the p53 signaling pathway (AID 651743; active = well fitted activation curve with a large enough effect in the signal ratio, not every such curve was filed as active; the % refers to the signal ratio; note: series mostly up to about 92 µM); details: HCT-116 p53RE-bla, beta-lactamase FRET ratio, 16 h; activation: active compounds read high
# Summary of the method: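 Agonist-mode quantitative HTS in HCT-116 cells carrying a p53-response-element beta-lactamase reporter; 16 h compound treatment at 37 C, then FRET substrate loading for 2 h at room temperature and fluorescence read.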
# [9] = qHTS assay for environmental chemicals that activate the Aryl hydrocarbon Receptor (AhR) signaling pathway (AID 651777); details: 1A2-DRE human hepatoma cells, luciferase, 24 h; activation: active compounds read high; note: nearly all actives have a fitted effect of over 15% in size
# Summary of the method: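 Luminescence (One-Glo, 30 min, room temperature) reports AhR-driven luciferase in stably transfected human hepatoma cells bearing DRE and CYP1A2 promoter. Cells (1,200/well) were treated with compound for 24 hr at 37 C in qHTS format.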
# [10] = qHTS assay for small molecule agonists of the antioxidant response element (ARE) signaling pathway measured by Nrf2-dependant transcriptional activity - cell viability counter screen (AID 720653; active = well fitted curve in the direction sought with a large enough effect in the repeat runs; an effect the other way counts as inactive or inconclusive); details: ARE-bla HepG2 viability, CellTiter-Glo ATP luminescence, 16 h; max response: active compounds read low
# Summary of the method: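 ARE-bla HepG2 cells (2,000/well) rested 5 hrs at 37C/5% CO2, then exposed to compounds in DMSO for 16 hrs. Viability was read in the same wells as intracellular ATP by luminescence, 30 min at room temperature after reagent addition.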
# [11] = qHTS assay for cell viability of HEK293 cells (AID 743288); details: ATP luminescence (CellTiter-Glo), 18 h; max response: active compounds read low; note: nearly all actives have a fitted effect of over 50% in size
# Summary of the method: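 Readout is luciferase-coupled ATP content (CellTiter-Glo luminescence, 30 min room temperature) as a measure of metabolically competent cells. Parental HEK293 cells were plated 5 h or more before compound addition, then treated 18 h at 37 C.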
# Chain of Ubiquitin carboxyl-terminal hydrolase 2 (Homo sapiens) (O75604 whole entry, looked up): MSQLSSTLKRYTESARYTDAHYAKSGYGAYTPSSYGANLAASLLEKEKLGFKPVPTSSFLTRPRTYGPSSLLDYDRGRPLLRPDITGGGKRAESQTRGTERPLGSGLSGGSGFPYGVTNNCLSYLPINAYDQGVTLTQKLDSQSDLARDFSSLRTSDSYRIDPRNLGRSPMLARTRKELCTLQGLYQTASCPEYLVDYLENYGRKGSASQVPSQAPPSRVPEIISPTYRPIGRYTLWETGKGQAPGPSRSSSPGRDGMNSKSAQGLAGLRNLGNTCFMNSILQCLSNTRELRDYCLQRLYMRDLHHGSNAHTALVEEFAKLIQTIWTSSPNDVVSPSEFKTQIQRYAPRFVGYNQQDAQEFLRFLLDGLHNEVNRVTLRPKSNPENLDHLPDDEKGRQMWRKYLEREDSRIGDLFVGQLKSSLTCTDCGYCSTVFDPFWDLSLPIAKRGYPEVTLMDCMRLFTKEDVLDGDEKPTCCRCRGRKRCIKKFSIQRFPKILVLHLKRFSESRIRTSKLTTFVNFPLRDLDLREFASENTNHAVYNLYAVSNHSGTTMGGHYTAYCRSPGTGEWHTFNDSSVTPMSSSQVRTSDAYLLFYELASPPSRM
# Chain of Luciferin 4-monooxygenase (Photinus pyralis) (P08659 whole entry, looked up): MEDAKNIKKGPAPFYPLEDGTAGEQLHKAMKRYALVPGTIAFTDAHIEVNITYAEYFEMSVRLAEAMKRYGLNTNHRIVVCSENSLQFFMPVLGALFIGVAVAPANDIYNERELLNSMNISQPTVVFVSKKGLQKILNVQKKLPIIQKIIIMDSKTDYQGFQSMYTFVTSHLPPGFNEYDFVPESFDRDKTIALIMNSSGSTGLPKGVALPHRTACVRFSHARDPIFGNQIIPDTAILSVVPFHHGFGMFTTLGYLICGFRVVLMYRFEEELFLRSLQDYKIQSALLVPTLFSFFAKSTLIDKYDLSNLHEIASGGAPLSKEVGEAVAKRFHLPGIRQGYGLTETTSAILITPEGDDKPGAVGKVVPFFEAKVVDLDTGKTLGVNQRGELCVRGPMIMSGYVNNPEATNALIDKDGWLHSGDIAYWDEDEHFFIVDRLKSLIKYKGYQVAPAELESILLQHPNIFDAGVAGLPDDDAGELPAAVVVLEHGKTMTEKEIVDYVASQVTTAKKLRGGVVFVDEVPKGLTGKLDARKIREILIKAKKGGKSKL
# Chain of Tumor susceptibility gene 101 protein (Homo sapiens) (Q99816 whole entry, looked up, the tested form may be a part): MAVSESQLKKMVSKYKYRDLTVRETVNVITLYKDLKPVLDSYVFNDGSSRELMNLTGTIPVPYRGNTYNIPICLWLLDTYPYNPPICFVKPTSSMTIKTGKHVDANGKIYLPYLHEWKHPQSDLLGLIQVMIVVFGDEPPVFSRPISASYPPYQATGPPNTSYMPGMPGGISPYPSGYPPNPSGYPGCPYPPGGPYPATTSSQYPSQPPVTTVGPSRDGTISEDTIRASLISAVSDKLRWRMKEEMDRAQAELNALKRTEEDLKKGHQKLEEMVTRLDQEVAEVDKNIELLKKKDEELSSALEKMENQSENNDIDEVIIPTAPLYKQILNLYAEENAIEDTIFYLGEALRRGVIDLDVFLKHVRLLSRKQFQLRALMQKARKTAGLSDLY
# Chain of ATPase family AAA domain-containing protein 5 (Homo sapiens) (Q96QE3 whole entry, looked up, the tested form may be a part): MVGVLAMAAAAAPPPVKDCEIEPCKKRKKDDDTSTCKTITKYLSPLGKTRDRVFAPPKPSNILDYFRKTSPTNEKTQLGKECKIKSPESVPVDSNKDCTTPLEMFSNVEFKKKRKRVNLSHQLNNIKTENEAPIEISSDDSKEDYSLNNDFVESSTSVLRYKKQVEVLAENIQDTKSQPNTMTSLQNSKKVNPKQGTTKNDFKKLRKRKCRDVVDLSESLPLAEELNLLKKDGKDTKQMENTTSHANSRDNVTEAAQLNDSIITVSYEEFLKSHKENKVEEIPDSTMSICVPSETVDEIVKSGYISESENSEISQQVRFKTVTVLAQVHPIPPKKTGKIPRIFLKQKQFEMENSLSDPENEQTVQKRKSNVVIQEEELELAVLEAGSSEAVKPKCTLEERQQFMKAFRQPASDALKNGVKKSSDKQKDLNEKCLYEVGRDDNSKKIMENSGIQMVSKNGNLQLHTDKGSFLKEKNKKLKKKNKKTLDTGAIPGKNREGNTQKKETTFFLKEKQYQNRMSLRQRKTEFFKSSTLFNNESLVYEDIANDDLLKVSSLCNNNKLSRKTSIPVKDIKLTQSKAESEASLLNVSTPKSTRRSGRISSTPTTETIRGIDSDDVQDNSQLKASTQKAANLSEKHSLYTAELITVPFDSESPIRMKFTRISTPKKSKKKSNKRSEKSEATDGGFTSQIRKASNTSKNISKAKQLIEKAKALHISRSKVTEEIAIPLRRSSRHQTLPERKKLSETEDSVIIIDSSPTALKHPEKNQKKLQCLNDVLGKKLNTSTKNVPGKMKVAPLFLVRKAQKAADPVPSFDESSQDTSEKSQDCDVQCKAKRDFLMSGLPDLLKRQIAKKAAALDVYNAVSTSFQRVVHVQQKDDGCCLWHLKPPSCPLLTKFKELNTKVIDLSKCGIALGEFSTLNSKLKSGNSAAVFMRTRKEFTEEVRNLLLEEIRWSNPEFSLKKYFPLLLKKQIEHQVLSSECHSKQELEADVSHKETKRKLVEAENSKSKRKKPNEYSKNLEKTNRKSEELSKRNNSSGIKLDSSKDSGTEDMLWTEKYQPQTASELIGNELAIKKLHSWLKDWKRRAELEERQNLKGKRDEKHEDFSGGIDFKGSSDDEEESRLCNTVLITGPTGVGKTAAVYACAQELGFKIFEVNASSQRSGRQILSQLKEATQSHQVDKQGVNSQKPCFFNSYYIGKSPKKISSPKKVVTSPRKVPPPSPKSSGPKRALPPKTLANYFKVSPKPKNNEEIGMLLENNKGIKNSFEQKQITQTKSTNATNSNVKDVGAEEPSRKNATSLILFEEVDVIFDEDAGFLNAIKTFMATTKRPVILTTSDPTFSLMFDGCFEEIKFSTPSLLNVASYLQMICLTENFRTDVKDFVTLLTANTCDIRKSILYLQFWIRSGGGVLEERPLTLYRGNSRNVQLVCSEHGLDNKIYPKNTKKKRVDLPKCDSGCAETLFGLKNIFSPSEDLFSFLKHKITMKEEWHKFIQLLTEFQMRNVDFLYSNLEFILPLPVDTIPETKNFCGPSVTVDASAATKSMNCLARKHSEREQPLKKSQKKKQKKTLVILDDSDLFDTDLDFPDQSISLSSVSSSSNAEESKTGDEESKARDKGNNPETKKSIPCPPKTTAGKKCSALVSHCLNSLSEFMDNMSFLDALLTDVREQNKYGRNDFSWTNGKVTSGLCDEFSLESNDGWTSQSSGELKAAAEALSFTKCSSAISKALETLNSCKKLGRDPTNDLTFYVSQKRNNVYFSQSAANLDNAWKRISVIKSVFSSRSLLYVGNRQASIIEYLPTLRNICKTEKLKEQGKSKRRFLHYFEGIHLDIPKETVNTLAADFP
compound,measurement,setting,value
CC(C)(C)NC(=O)[C@H]1CC[C@H]2[C@@H]3CC=C4C=C(C(=O)O)CC[C@@]4(C)[C@H]3CC[C@]12C,Potency,[1],inactive
COc1ccc(NC(C)=O)cc1NC(=O)CN1CCN(C2c3ccccc3-c3ccccc32)CC1,Potency,[2],inactive
CC[C@H]1OC(=O)C[C@@H](O)[C@H](C)[C@@H](O[C@@H]2O[C@H](C)C[C@H](N(C)C)[C@@H]2O)[C@@H](CC=O)C[C@@H](C)C(=O)/C=C\[C@]2(C)O[C@H]2[C@@H]1C,Potency,[1],inactive
COc1ccc(-c2nn(-c3ccccc3)cc2/C=C\C(=O)N2CCOCC2)cc1[N+](=O)[O-],Potency,[3],inactive
same,Potency,[2],inactive
COc1ccccc1C(=O)Nc1ccc(C)c(S(=O)(=O)N2CCCCC2)c1,Potency,[3],14.1 µM (active)
same,Potency,[2],inactive
Nc1nnc(SCC(=O)Nc2ccc3nc(SCC(=O)Nc4ccccc4)sc3c2)s1,Potency,[3],4.99 µM (active)
same,Potency,[2],5.6 µM (active)
Cc1ccc(C(=O)[C@H](C)CN2CCCCC2)cc1,Potency,[1],inactive
COc1ccc(NS(=O)(=O)c2ccc(Oc3c(C#N)cccc3C#N)cc2)cc1,Potency,[3],3.15 µM (active)
same,Potency,[2],4.45 µM (active)
O=C(C1CCCN(S(=O)(=O)c2ccccc2)C1)N1CCN(c2ccc(F)cc2)CC1 (stereo not drawn),Potency,[3],4.45 µM (active)
same,Potency,[2],3.97 µM (active)
Cc1ccc(S(=O)(=O)Nc2cnccc2C(=O)Nc2nc(-c3ccc(F)cc3)cs2)cc1,outcome,[4],inactive
same,Potency,[5],20.9 µM (active)
Brc1ccc(-c2nc3ccccn3c2Nc2ccc3c(c2)OCCO3)o1,Potency,[6],inactive
COc1ccc(C(=O)c2sc3nc(C)cc(-c4cccs4)c3c2N)cc1OC,Potency,[6],inactive
CCN(CC)C(=O)[C@H]1CC(CC(=O)NCc2cccc(C(F)(F)F)c2)C(=O)N2CCc3c([nH]c4ccc(OC)cc34)[C@]12C (stereo partly drawn),Potency,[6],inactive
COc1cccc(S(=O)(=O)Nc2cnccc2C(=O)Nc2nc(-c3ccccc3)cs2)c1,outcome,[4],inactive
CCOC(=O)Cn1c(=O)c(-c2cc(Br)ccc2N)nc2ccccc21,Potency,[6],inactive
O=C1Nc2ccc(F)cc2C12Nc1ccccc1-c1nnc(SCc3ccccc3F)nc1O2 (stereo not drawn),Potency,[6],inactive
Cc1ccc(-c2cc(C(=O)NC3CCCCC3)c3ccccc3n2)cc1C,outcome,[4],inactive
same,Potency,[5],inactive
O=C(Nc1nc(-c2ccccc2)cs1)c1ccncc1NS(=O)(=O)c1cccs1,outcome,[4],inactive
same,Potency,[5],inactive
same,Potency,[7],3.43 µM (active)
C=C1CCN(c2ccc(C(=O)O)cc2[N+](=O)[O-])CC1,Potency,[6],inactive
CC(=O)Nc1ccc(NC(=O)c2cc(-c3ccc(C)c(C)c3)nc3ccccc23)cc1,outcome,[4],inactive
N#Cc1c(SCC(=O)Nc2nc3ccc(Br)cc3s2)sc2c(O)cc(=O)[nH]c12,Potency,[6],inactive
COc1ccccc1S(=O)(=O)Nc1cnccc1C(=O)Nc1nc(-c2ccccc2)cs1,outcome,[4],inactive
same,Potency,[5],inactive
same,Potency,[7],13.7 µM (active)
Cc1ccc(C(=O)Nc2ccc(S(=O)(=O)Nc3nccs3)cc2)cc1C,outcome,[4],inactive
same,Potency,[5],inactive
same,Potency,[7],24.3 µM (active)
Cc1ccc(S(=O)(=O)Nc2cnccc2C(=O)Nc2nc(-c3cnn(C)c3)cs2)cc1,outcome,[4],inactive
same,Potency,[5],inactive
same,Potency,[7],8.63 µM (active)
COc1ccc(OC)c(NC(=O)CCN2CC(C)CC(C)C2)c1 (stereo not drawn),Potency,[6],inactive
OC(CN1CCN(c2ccccn2)CC1)Cn1c2ccccc2c2ccccc21 (stereo not drawn),Potency,[6],inactive
Cc1ccc(S(=O)(=O)Nc2cnccc2C(=O)NCCc2ccccc2)cc1,outcome,[4],inactive
CCOC(=O)C1CCCN(c2nc3ccccc3nc2C(C#N)C(=O)NCc2ccccc2)C1 (stereo not drawn),Potency,[6],inactive
CN1CCc2c(sc3c2C(=O)NC(c2ccccn2)N3)C1 (stereo not drawn),Potency,[6],18.3 µM (active)
O=c1oc2c(CN3CCCCC3)c(O)ccc2cc1-c1nc2ccccc2[nH]1,Potency,[6],18.3 µM (active)
O=C(NCc1cc(C(F)(F)F)ccc1Cl)c1cccc2c1C(=O)c1ccc(N3CCC(Cc4ccccc4)CC3)cc1S2(=O)=O,Potency,[6],13 µM (active)
COc1ccc(OC)c2cc3ccccc3cc12,Potency,[6],32.6 µM (active)
Cc1cccc(CCNC(=O)c2sc3nc4n(c(=O)c3c2C)CCCC4)c1,Potency,[6],inactive
O=C(Nc1nc(-c2ccccc2)cs1)c1ccncc1NS(=O)(=O)c1ccccc1,outcome,[4],inactive
COc1ccc(/C=C2/N=C(c3cccs3)OC2=O)cc1OC(C)C,Potency,[6],inactive
O=C(Nc1nc(-c2ccccc2)cs1)c1ccncc1NS(=O)(=O)c1ccccc1Cl,outcome,[4],inactive
same,Potency,[5],inactive
same,Potency,[7],1.53 µM (active)
O=C(Nc1nc(-c2ccccc2)cs1)c1ccncc1NS(=O)(=O)c1ccc(C(F)(F)F)cc1,outcome,[4],inactive
same,Potency,[5],inactive
same,Potency,[7],3.06 µM (active)
CCCN1C(=O)/C(=C/C=C2\N(CC)c3ccccc3C2(C)C)SC1=S,Potency,[6],29.1 µM (active)
COc1ccccc1NC(=O)C(C)OC(=O)C1CC(=O)N(c2ccc3c(c2)OCCO3)C1 (stereo not drawn),Potency,[6],inactive
Nc1cccc(S(=O)(=O)Nc2cnccc2C(=O)Nc2nc(-c3ccccc3)cs2)c1,outcome,[4],inactive
same,Potency,[5],inactive
same,Potency,[7],13.7 µM (active)
Cc1ccc(S(=O)(=O)Nc2cnccc2C(=O)Nc2nc(C(=O)O)cs2)cc1,outcome,[4],inactive
CCC(=O)OC1CCC(C(=O)Nc2ccc([S+](=O)([O-])Nc3nccs3)cc2)CC1 (stereo not drawn),outcome,[4],inactive
same,Potency,[5],inactive
same,Potency,[7],inactive
O=C1Nc2ccc(Cl)cc2C12Nc1ccccc1-c1nnc(SCc3ccccc3F)nc1O2 (stereo not drawn),Potency,[6],inactive
Cc1ccc(-c2cc(C(=O)Nc3ccc(C(F)(F)F)cc3)c3ccccc3n2)cc1C,outcome,[4],inactive
CCCCCCCC1CCC(=O)O1 (stereo not drawn),activation,[8],-2.71%
same,activation,[9],4.53%
same,max response,[10],-3.73%
same,max response,[11],-3.73%
COCCN(CCOC)Cc1c(O)ccc2c1O/C(=C\c1ccco1)C2=O,Potency,[6],13 µM (active)
C/C(=N/NC(=O)c1ccncc1)c1cc2ccc(O)cc2oc1=O,Potency,[6],14.6 µM (active)
